Screens: PubChem BioAssay, several laboratories
LMP1 NFkB inh = inhibitors of Epstein-Barr LMP1-induced NF-kappaB reporter; inhibition, % at 12.5 µM; 0.69% of 350,000 active; LMP1-induced NF-kappaB luciferase reporter cells, luminescence; in the data active = inhibition above about 41%;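 note: 0% = neutral control wells and 100% = reference inhibitor control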
HIF-2a inh = HIF-2a inhibition | 786-0 RCC cells HIF-2a reporter, luciferase luminescence, overnight | inhibition, % at 18.8 µM | 0.72% of 360,000 active;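 active = inhibition of the luminescence signal of 40% or more relative to plate controls, in a single-dose primary screen at 18.75 µM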
Shn3 3UTR inh = reduces Shn3 3'UTR luciferase signal in osteoblasts; Clone20 osteoblast Shn3 3'UTR firefly luciferase, 24 h; inhibition, % at 12.5 µM; 0.52% of 360,000 active; AID 588674;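 active = mean inhibition of at least 75% with every replicate also reaching 75%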;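 note: 0% = median of neutral control wells and 100% = pilot-screen positive control compound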
Peg3 promoter = Peg3 promoter activity inhibition; HeLa PEG-Prom luciferase reporter, luminescence, overnight; inhibition, % at 20 µM; 1.7% of 360,000 active;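 active = inhibition of at least 50% at 20 µM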
TRPM1 prom inh = MITF TRPM1 promoter inhibition in SK-MEL-5 cells; AID 488899; inhibition, % at 12.5 µM; 0.83% of 330,000 active; SK-MEL-5 TRPM1 promoter luciferase, 24 h;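 active = mean inhibition across replicates of 60% or more, whatever share of single replicates reaches that level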
PAX8 inh HTS = PAX8 transcriptional activity inhibition; RMG-I TPO-luciferase reporter, SteadyGlo, 24 h; inhibition, % at 12.6 µM; 1.2% of 360,000 active;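 active = mean replicate inhibition at least 60% with every replicate also reaching 60%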;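 note: luciferase light reporting Pax8 driven TPO promoter activity; plate controls were median of neutral control wells for no effect and mitoxantrone controls for full effect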
* hit, by the source's call; nt = not tested or not shown; ! = a repeat was not active. Shown are actives, neighbours in structure and some others; about 2.8% of the full set was active somewhere.

SMILES | LMP1 NFkB inh | HIF-2a inh | Shn3 3UTR inh | Peg3 promoter | TRPM1 prom inh | PAX8 inh HTS
Cc1ccc(CCc2nnc(SCC(=O)Nc3cccc(Cl)c3)n2-c2ccccc2)o1 | 3 | 13 | 18 | 10 | 14 | 91*
CN1[C@H](C(=O)N2CCc3ccccc3C2)[C@@H](CO)[C@@H]2Cn3c(ccc(-c4cccnc4)c3=O)[C@@H]21 | nt | nt | nt | nt | nt | -32
CN(C)S(=O)(=O)c1cccn1-c1ncc(C(F)(F)F)cc1Cl | 56* | 2 | 6 | -8 | 11 | 1
COc1ccccc1-c1ccc2c(c1)O[C@H](CN(C)Cc1ccc3c(c1)OCO3)[C@H](C)CN([C@@H](C)CO)S2(=O)=O | nt | nt | nt | nt | nt | 88*
COc1ccc(CN(C)C[C@H]2Oc3c(NS(C)(=O)=O)cccc3C(=O)N([C@H](C)CO)C[C@@H]2C)cc1 | nt | nt | nt | nt | nt | -2
C[C@H](CO)N1C[C@H](C)[C@H](CN(C)Cc2ccc3c(c2)OCO3)OCCCC[C@H](C)Oc2ccc(NC(=O)Nc3ccc(C(F)(F)F)cc3)cc2C1=O | nt | nt | nt | nt | nt | 108*
COc1cc(-c2cc(NC=O)c3ncc(-c4cccc(C(F)(F)F)c4)n3c2)cc(OC)c1OC | nt | -17 | 28 | 52* | nt | 16
CC(=O)N(C[C@@H]1N[C@@H](CO)[C@H]1c1ccc(-c2cccnc2)cc1)C1CCCC1 | nt | nt | nt | nt | nt | 9
Cc1ccc2c(n1)sc1c(-c3ccc(Br)cc3)c(C#N)c(N)nc12 | -5 | 0 | 15 | 56* | 14 | nt
COc1ccc(CC(N)c2csc(NC(=O)CCc3ccccc3)n2)cc1 (stereo not given) | nt | -12 | -18 | 33 | nt | 0
O=C(NCC[C@H]1CC[C@@H](NC(=O)C2CC2)[C@@H](CO)O1)Nc1ccc(C(F)(F)F)cc1 | nt | nt | nt | nt | nt | -4
COc1ccccc1NC(=O)CC(c1ccc(OC(C)C)cc1)c1ccccc1OC (stereo not given) | 54* | 36 | 18 | 13 | 8 | -2
COc1cc(CN2CCC(C(=O)NC(c3ccc(-c4ccccc4)cc3)c3cnccn3)CC2)cc(OC)c1 (stereo not given) | nt | -17 | -3 | 20 | nt | 40
CC(=O)NC(c1ccco1)c1cc(Cl)c2cccnc2c1O (stereo not given) | nt | 17 | 51 | 49 | nt | 34
FC(F)(F)c1cc(CCN2CCNC[C@H]2Cc2cccc3ccccc23)cc(C(F)(F)F)c1 | 2 | 8 | 38 | 101* | 10 | -6
COc1ccc(CNCCC(c2ccc(OC(C)C)cc2)c2ccccc2OC)cc1OC (stereo not given) | 11 | 14 | 82 | 87* | 66* | 39
COc1ccc(S(=O)(=O)Nc2ccc3c(c2)C(=O)N([C@@H](C)CO)C[C@@H](C)[C@@H](CN(C)S(=O)(=O)c2ccc(Cl)cc2)OCCCC[C@@H](C)O3)cc1 | nt | nt | nt | nt | nt | 69*
Cc1ccnc(NC(=O)Nc2ccc(Br)cc2Cl)c1 | 48* | -184 | -45 | -187 | -14 | -200
Cc1cccc(N(C)S(=O)(=O)c2ccc(-c3cnc(C4CC4)o3)cc2)c1 | 12 | 29 | 13 | 12 | 56 | 99*
Cc1ccc(S(=O)(=O)N(C)C[C@H]2Oc3ccc(NS(C)(=O)=O)cc3CC(=O)N([C@H](C)CO)C[C@H]2C)cc1 | nt | nt | nt | nt | nt | -50
CCC1C/C(=C\c2cccnc2)C(=O)/C(=C/c2cccnc2)C1 (stereo not given) | 93* | 92* | 40 | 109* | 97* | 89*
C[C@H]1CN([C@@H](C)CO)C(=O)c2cc(C3=CCCC3)cnc2O[C@@H]1CN(C)C(=O)c1ccccn1 | nt | nt | nt | nt | nt | -31
COc1cccc(C(=O)Nc2ccc(-c3nc4ccccc4o3)c(O)c2)c1 | -5 | -128 | -16 | -84 | -13 | nt
O=C(Nc1ccccc1)C1=C[C@H](c2ccccc2)C[C@H](OCCCCO)O1 | -19 | -269 | -44 | -280 | -62 | -130
COc1cc(/C=C/C(=O)N2C(=O)c3cccc(N)c3C2=O)cc(OC)c1OC | -30 | 10 | -19 | 65* | 21 | 1
SMILES | LMP1 NFkB inh | HIF-2a inh | Shn3 3UTR inh | Peg3 promoter | TRPM1 prom inh | PAX8 inh HTS
Cc1ccc(S(=O)(=O)Nc2ccc3c(c2)C(=O)N([C@H](C)CO)C[C@@H](C)[C@@H](CN(C)C(=O)c2ccccc2)OCCCC[C@H](C)O3)cc1 | nt | nt | nt | nt | nt | -24
N#CCCN(C(=O)COC(=O)c1nc(Cl)ccc1Cl)c1ccccc1 | 2 | 4 | 4 | -4 | 0 | -2
CN(C)CCNC=C(C(=O)Nc1ccc(Cl)cc1Cl)C(=O)Nc1ccc(Cl)cc1Cl | -52 | 4 | -19 | 91* | 19 | nt
CC(C)NC(=O)Nc1ccc2c(c1)C(=O)N([C@@H](C)CO)C[C@H](C)[C@@H](CN(C)S(=O)(=O)c1cccs1)OCCCC[C@H](C)O2 | nt | nt | nt | nt | nt | -29
C[C@H]1CN([C@@H](C)CO)C(=O)c2cc(NC(=O)CCCN(C)C)ccc2O[C@@H]1CN(C)CC1CC1 | nt | nt | nt | nt | nt | -5
COc1ccc(/C=N/Nc2cc(C)nc3c(C)cccc23)cc1 | -4 | -14 | -4 | 111* | 79* | 16
O=C(Cn1c(=O)c2cccn2c2cccnc21)N1CCN(c2ccccc2F)CC1 | 71* | 12 | -5 | 0 | 5 | 10
CCN(CC(=O)Nc1c(F)cccc1F)C(=O)c1cc(-c2cccs2)nn1-c1ccccc1 | -12 | 5 | 8 | 58* | 3 | 23
COc1cc(/C=N/NC(N)=S)ccc1OC(=O)c1ccc(C)cc1 | -7 | -13 | -8 | -24 | 4 | 81*
CC(C)(C)C1CCc2c(sc(NC(=O)CSc3ncn[nH]3)c2C#N)C1 (stereo not given) | -1 | 27 | 29 | -7 | 8 | 22
CC(O)(c1cccc(F)c1)c1nc(-c2cccc(C(F)(F)F)c2)cs1 (stereo not given) | nt | 7 | -13 | -1 | nt | 0
COc1ccc(-c2cc(NC=O)c3ncc(-c4ccc(C(C)=O)cc4)n3c2)cc1OC | nt | 21 | 10 | 68* | nt | 53
O=C1ON=C(c2ccc(Cl)c([N+](=O)[O-])c2)/C1=C/c1cccc([N+](=O)[O-])c1O | 5 | 9 | -9 | 35 | 10 | -12
O=C(Nc1ccc(F)cc1)N1C[C@@H]2N[C@H](C1)C2c1ccc(/C=C/c2ccccc2)cc1 (stereo not given in full) | nt | nt | nt | nt | nt | 105*!
C[C@@H]1CCCCO[C@@H](CN(C)Cc2ccc(C(F)(F)F)cc2)[C@H](C)CN([C@@H](C)CO)C(=O)c2cc(NC(=O)Cc3ccccc3)ccc2O1 | nt | nt | nt | nt | nt | 81*
CCCCC(O)(c1ccc(OC)cc1)C(CN1CCOCC1)c1ccccc1 (stereo not given) | 5 | 29 | 25 | 52* | -7 | -3
Brc1ccc(-c2csc(N3CCCCCC3)n2)cc1 | 46* | -168 | -4 | -168 | -33 | -41
C[C@@H]1CN([C@H](C)CO)C(=O)c2cc(NC(=O)c3ccncc3)ccc2O[C@@H]1CN(C)Cc1ccc(C(F)(F)F)cc1 | nt | nt | nt | nt | nt | 13
c1ccc(-c2cc3nc(NCc4cccs4)nc(NCc4ccc5occc5c4)c3s2)cc1 | nt | -95 | 30 | 64* | nt | 10
COc1cc2sc3ccc(-c4ccc(CN5CCOCC5)cc4)cc3c(=O)c2cc1OC | 8 | -184 | 13 | 99* | 2 | -39
COc1ccc(NC(=O)Nc2ccc3c(c2)C(=O)N([C@@H](C)CO)C[C@@H](C)[C@@H](CN(C)CC2CCCCC2)OCCCC[C@@H](C)O3)cc1 | nt | nt | nt | nt | nt | 77*
